Assay outcomes: PubChem, National Center for Advancing Translational Sciences (NCATS)
IL-1B inflam inh: blocks inflammasome-driven IL-1 beta release; activity change, % at 57.5 µM; THP-1 LPS/ATP IL-1B secretion, AlphaLISA, 16 h; hits give low values; hit rate 4.7% among 360,000; in the data active = activity change below about -50%; inconclusive = mostly about -30% to -49%
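THP-1 cells pretreated 1 hr with compounds (up to 57.5 uM final), then stimulated with LPS (250 ng/mL final) plus ATP (1.25 mM final); secreted IL-1B measured by AlphaLISA after 16 hr, decreased signal indicating inhibition.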
DT40 TDP1 no CPT: qHTS for Inhibitors of human tyrosyl-DNA phosphodiesterase 1 (TDP1): qHTS in cells in absence of CPT; AID 686978, 2013; hit rate 15% among 420,000; DT40 Tdp1-/- hTDP1 cells, no CPT, ATP luminescence, 48 h; Potency, µM (top dose mostly 46.2 µM), inactives show at the highest dose activity change, negative = growth inhibition, most hits filed as inhibitors; also: potency is read from the fitted curve at half-maximal effect; nearly all actives have a fitted effect of over 55% in size
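Seeded 400 DT40-hTDP1 cells/well (vehicle DMSO, no 20 nM CPT); pinned compounds; ≥48 hr at 37 °C; CellTiter-Glo luminescence as viability measure.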
Gal4-VP16 FLuc: counter-screen for ROR gamma inhibitors: Gal4-VP16 reporter; Drosophila S2 Gal4-VP16 UAS-luciferase, luminescence, 20 h; Potency, µM (highest dose often 53.6 µM), inactives show top-dose activity, negative = inhibition, actives largely listed as inhibitors; hit rate 3.5% among 310,000; AID 2546;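 also: Gal4-VP16 expression switched on by copper sulfate through the metallothionein promoter; potency is read from the fitted curve at half-maximal effect; nearly all actives have a fitted effect of over 50% in size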
ELG1 repair inh: inhibitors of ELG1-dependent DNA repair in HEK293T cells; Potency, µM (series often up to 46.1 µM), inactives show top-dose activity change, negative = inhibition, most hits filed as inhibitors; HEK293T ELG1-luciferase reporter, luminescence, 16 h; DNA damage induced by 5-fluorouridine; hit rate 2.3% among 330,000; also: potency is read from the fitted curve at half-maximal effect; nearly all actives have a fitted effect of over 55% in size
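Step one: seed 2,000 cells per well. Step two: pin-transfer compound or DMSO alongside 5-fluorouridine. Step three: incubate 16 hr, 37 °C, 5% CO2. Step four: add ONE-Glo, wait 30 min, read luminescence.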
TDP1 cell CPT: DT40-hTDP1 cell growth loss with CPT | chicken DT40 Tdp1-/-;hTDP1 cells + 20 nM CPT, ATP luminescence, 48 h | Potency, µM (series often up to 46.2 µM), without a hit: at the highest dose activity change, negative = growth inhibition, hits mostly inhibitors | hit rate 12% among 420,000 | AID 686979; also: potency is read from the fitted curve at half-maximal effect; nearly all actives have a fitted effect of over 55% in size
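Cell growth measured by CellTiter-Glo luminescence after a minimum 48 h, 37 C compound exposure with 20 nM CPT in Tdp1-knockout DT40 cells stably expressing hTDP1, seeded 400/well; qHTS titration format.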
RORg inh: blocks mouse ROR gamma transcriptional activity; Potency, µM (top dose mostly 53.6 µM), without a hit: at the highest dose activity change, negative = inhibition, usual class: inhibitors; hit rate 5.4% among 310,000; Drosophila S2 Gal4-RORgamma UAS-luciferase reporter, 20 h; P51450; also: potency is read from the fitted curve at half-maximal effect; nearly all actives have a fitted effect of over 60% in size
Target sequence (P51450 whole entry, looked up, the tested form may be a part): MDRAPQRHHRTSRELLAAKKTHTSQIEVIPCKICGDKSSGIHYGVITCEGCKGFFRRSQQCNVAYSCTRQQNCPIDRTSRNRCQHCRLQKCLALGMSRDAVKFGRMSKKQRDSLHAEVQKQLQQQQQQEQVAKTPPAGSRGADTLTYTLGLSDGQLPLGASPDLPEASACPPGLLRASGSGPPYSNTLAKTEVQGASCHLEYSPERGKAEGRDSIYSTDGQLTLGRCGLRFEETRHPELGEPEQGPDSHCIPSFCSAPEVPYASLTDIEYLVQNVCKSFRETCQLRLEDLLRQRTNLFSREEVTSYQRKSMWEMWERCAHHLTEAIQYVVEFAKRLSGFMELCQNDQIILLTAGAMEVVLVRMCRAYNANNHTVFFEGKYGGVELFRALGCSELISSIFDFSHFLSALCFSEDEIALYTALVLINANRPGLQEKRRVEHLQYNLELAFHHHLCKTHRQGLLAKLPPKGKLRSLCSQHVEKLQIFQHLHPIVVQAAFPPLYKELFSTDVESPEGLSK
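Luciferase reporter read in Schneider cells carrying Gal4-RORγ (mouse) and UAS-Photinus luciferase; cells given compound 1 h before 700 uM copper sulfate induction, then incubated 20 h at ambient temperature.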
Active calls of the source: *; ? = inconclusive; nt = no result given; [ ] = another dose, or the depositor's remark. Rows were chosen to be rich in hits. Some 21% of all compounds tested hit in one or more screens of this group. Unless noted, calls follow the shape of the dose curve; as a rule, active = well fitted curve in the direction sought with a large enough effect; inconclusive = small, poorly fitted or top-dose-only effect, or another doubt; inactive = no such curve, though single readings can be large; an effect the other way counts as inactive or inconclusive. % is scaled to controls: 0 for no effect and ±100 for the full control effect.

SMILES	IL-1B inflam inh	DT40 TDP1 no CPT	Gal4-VP16 FLuc	ELG1 repair inh	TDP1 cell CPT	RORg inh
O=C(NC(=S)NN1CCOCC1)c1cc(Br)ccc1Cl	6	?	nt	29%	6%	nt
Cc1ccc(-n2c(SCC(=O)c3c(N)n(C4CC4)c(=O)[nH]c3=O)nnc2N2CCOCC2)cc1	12	2%	nt	11%	-6%	nt
COc1cc(F)ccc1-c1csc(C(C)(O)c2ccc(F)c(F)c2)n1 (stereo unspecified)	17	18µM*	nt	nt	?	nt
O=[N+]([O-])c1cc(S(=O)(=O)NC2=NCCCCC2)ccc1NCC1CCCCC1	-5	?	-10%	?	16µM*	?
CO[C@H]1C[C@@H]2CC[C@@H](C)[C@@](O)(O2)C(=O)C(=O)N2CCCC[C@H]2C(=O)O[C@H]([C@H](C)C[C@@H]2CC[C@@H](O)[C@H](OC)C2)CC(=O)[C@H](C)/C=C(\C)[C@@H](O)[C@@H](OC)C(=O)[C@H](C)C[C@H](C)/C=C/C=C/C=C/1C	nt	?	?	nt	4.5µM*	?
CCCNC(=O)C(Cc1cccc(C#N)c1)NC(=O)c1cccc([N+](=O)[O-])c1 (stereo unspecified)	1	-22%	nt	12%	-22%	nt
CC(C)Cn1c(N)c(C(=O)COC(=O)c2cc(-c3ccccc3)nc3ccccc23)c(=O)n(C)c1=O	9	16µM*	-8%	7.3µM*	21µM*	-5%
CCCCCCCCCCCCCCCC(=O)Nc1ccn(C2OC(CO)C(O)C2O)c(=O)n1 (stereo unspecified)	30	0.73µM*	nt	nt	0.65µM*	nt
Oc1ccc(/C=N/NC(=S)Nc2cccnc2)c(O)c1O	-10	15µM*	-11%	15µM*	9.2µM*	-35%
COc1ccc(C(=O)NCC(=O)N2CC=C(c3ccccc3)CC2)cc1OC	7	26µM*	nt	-35%	?	nt
COC(=O)c1c(C)nn(-c2ccc(F)c(Cl)c2)c1-c1cc(C)on1	-3	5.2µM*	-16%	?	12µM*	9%
COc1ccccc1C(=O)Nc1ccncc1	?	-15%	6%	-1%	-6%	?
N#Cc1c(N)nc2c(c1-c1cccs1)CCCC2	15	-12%	1%	-6%	-9%	25%
CCC(=O)N1CCc2cc(Br)cc(S(=O)(=O)N3CCC(C(=O)N(CC)CC)CC3)c21	nt	?	nt	nt	0%	nt
Cc1ccc(C(=O)N/N=C/C2=Cc3ccccc3OC2C)cc1 (stereo unspecified)	-20	15µM*	?	0%	?	3.2µM*
COc1cccc(-c2nc(=S)c3c(o2)CCCC3)c1	-10	-19%	-13%	?	-13%	-15%
O=C(Nc1cccc(-c2cnc3ccccc3n2)c1)c1ccco1	12	16µM*	-19%	?	?	0%
Cc1ccc(-c2nn(C)c(=O)c3ccccc23)cc1CNC(=O)Cn1nc(-c2ccccc2)c2ccccc2c1=O	nt	nt	-7%	-14%	nt	-7%
O=C(Nc1cccnc1Cl)c1ccc(Cl)cc1	-10	1%	17%	?	17%	7%
Cc1cccc2nc(Cn3c(=O)n(-c4ccc(Cl)cc4)c(=O)c4c5c(sc43)CCC5)cc(=O)n12	nt	0%	nt	nt	-15%	nt
CC(=O)c1cc(Cl)ccc1OC(=O)c1ccco1	13	-13%	3%	12%	3%	-13%
Cc1ccc(S(=O)(=O)CCSc2cccc(C(=O)Nc3ccccc3C(=O)O)c2)cc1	11	?	-7%	6%	?	?
COc1cc(/C=C(/C#N)c2nc3ccccc3c(=O)[nH]2)ccc1O	-4	-24%	25%	?	-18%	0%
COc1ccc(C(OCC(O)CNC(C)c2ccccc2)c2ccc(OC)cc2)cc1 (stereo unspecified)	-98*	23µM*	-2%	-1%	?	1%
COC(=O)[C@H]1C2CC3c4[nH]c5ccccc5c4CCN3CC2CC[C@@H]1O (stereo partly specified)	nt	-12%	nt	nt	-3%	nt
CC(=O)Oc1ccc(C(=O)NCCc2ccccc2)cc1	-16	-14%	?	?	8%	?
